Screening results (PubChem BioAssay)
DT40 TDP1 CPT: qHTS for Inhibitors of human tyrosyl-DNA phosphodiesterase 1 (TDP1): qHTS in cells in presence of CPT. chicken DT40 Tdp1-/-;hTDP1 cells + 20 nM CPT, ATP luminescence, 48 h. hit rate 12% among 420,000. AID 686979, 2013. Potency, µM (titrated, usually from 46.2 µM), for the others: at the highest dose activity change, negative = growth inhibition, usual class: inhibitors; also: potency is read from the fitted curve at half-maximal effect; % is scaled to controls: 0 for no effect and ±100 for the full control effect; nearly all actives have a fitted effect of over 55% in size
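Chicken DT40 Tdp1-/- cells complemented with human TDP1, 400 cells/well, exposed to compounds plus 20 nM camptothecin for at least 48 h at 37 C; viability read as ATP content by CellTiter-Glo luminescence.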
DT40 TDP1 no CPT: qHTS for Inhibitors of human tyrosyl-DNA phosphodiesterase 1 (TDP1): qHTS in cells in absence of CPT | DT40 Tdp1-/- hTDP1 cells, no CPT, ATP luminescence, 48 h | Potency, µM (highest dose often 46.2 µM), for the others: top-dose activity change, negative = growth inhibition, hits mostly inhibitors | hit rate 15% among 420,000 | AID 686978, 2013; also: potency is read from the fitted curve at half-maximal effect; % is scaled to controls: 0 for no effect and ±100 for the full control effect; nearly all actives have a fitted effect of over 55% in size
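Chicken DT40 Tdp1-/- cells stably complemented with human TDP1 were seeded at 400 cells/well with DMSO in place of 20 nM camptothecin. After compound pinning, cells grew at least 48 hr at 37 °C; viability read by CellTiter-Glo luminescence.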
IL-1B inflam inh: qHTS for Inhibitors of Inflammasome Signaling: IL-1-beta AlphaLISA Primary Screen; THP-1 LPS/ATP IL-1B secretion, AlphaLISA, 16 h; stronger effect = lower value; activity change, % at 57.5 µM; hit rate 4.7% among 360,000; in the data active = activity change below about -50%; inconclusive = mostly about -30% to -49%; also: % is scaled to controls: 0 for no effect and ±100 for the full control effect
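THP-1 cells pretreated 1 hr with compounds (up to 57.5 uM final), then stimulated with LPS (250 ng/mL final) plus ATP (1.25 mM final); secreted IL-1B measured by AlphaLISA after 16 hr, decreased signal indicating inhibition.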
TGFb SMAD3 inh: qHTS for Inhibitors of TGF-b. Potency, µM (highest dose often 46.1 µM), for inactives: at the highest dose activity, negative = inhibition, usual class: inhibitors. hit rate 1.2% among 410,000. HepG2 CAGA-GFP TGF-b/SMAD3 reporter, GFP fluorescence, 18 h; TGF-beta stimulated, 500 pg/mL final. AID 588855, 2011; also: potency is read from the fitted curve at half-maximal effect; % is scaled to controls: 0 for no effect and ±100 for the full control effect; nearly all actives have a fitted effect of over 65% in size
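Inhibition of TGF-beta-driven CAGA-GFP reporter expression in HEPG2 cells is measured by cellular GFP fluorescence after 18 h stimulation with 500 pg/mL recombinant TGF-beta in 1% FBS medium at 37 degrees C.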
ASM inhibitor: Inhibitors of Secretory Acid Sphingomyelinase (S-ASM): qHTS. Sphingomyelin phosphodiesterase (Homo sapiens), P17405. placental ASM, HMU-PC fluorogenic substrate, 60 min. Potency, µM (series often up to 57.5 µM), without a hit: at the top dose activity change, negative = inhibition, actives largely listed as inhibitors. hit rate 0.006% among 340,000. AID 504937, 2011; also: potency is read from the fitted curve at half-maximal effect
Target sequence (P17405 47-631 limits assumed): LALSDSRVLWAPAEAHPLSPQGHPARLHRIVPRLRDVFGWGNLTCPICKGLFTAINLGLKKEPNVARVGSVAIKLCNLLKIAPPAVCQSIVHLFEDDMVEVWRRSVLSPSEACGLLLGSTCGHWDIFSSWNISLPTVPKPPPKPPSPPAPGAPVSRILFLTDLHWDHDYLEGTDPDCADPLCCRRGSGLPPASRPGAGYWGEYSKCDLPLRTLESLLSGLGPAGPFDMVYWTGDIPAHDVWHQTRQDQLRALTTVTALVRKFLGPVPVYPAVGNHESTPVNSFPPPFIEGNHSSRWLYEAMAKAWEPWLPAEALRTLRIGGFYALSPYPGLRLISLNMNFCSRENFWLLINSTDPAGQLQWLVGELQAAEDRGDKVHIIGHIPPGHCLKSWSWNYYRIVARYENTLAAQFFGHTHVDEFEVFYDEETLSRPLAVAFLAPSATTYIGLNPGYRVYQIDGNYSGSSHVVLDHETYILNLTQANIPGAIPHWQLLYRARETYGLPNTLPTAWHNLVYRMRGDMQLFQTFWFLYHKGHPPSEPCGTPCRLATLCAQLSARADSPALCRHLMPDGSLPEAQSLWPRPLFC
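Steps: dispense placental human ASM, pin compound, wait 10 min at room temperature, add HMU-PC0 substrate at 9 uM final, incubate 60 min at 37 °C, add stop solution raising pH to 10, read fluorescence.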
HepG2 tox: qHTS for Inhibitors of TGF-b: Cytotox Counterscreen | Potency, µM (series often up to 46.1 µM), without a hit: top-dose activity change, negative = cytotoxicity, usual class: cytotoxic | AID 588856, 2011 | hit rate 0.76% among 410,000 | HepG2 CAGA-GFP viability, ATP luminescence, 18 h; also: potency is read from the fitted curve at half-maximal effect
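CellTiter-Glo luminescence gave cytotoxicity after 18 hours at 37 degrees C. The cells were HepG2 CAGA-GFP in 1% FBS DMEM, stimulated with 500 pg/mL TGF-beta after compound addition. %Activity was normalised to no-cell wells (complete cell-killing) and DMSO (no toxicity), and curves were fitted and classified.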
Starred values were filed as active, the others as inactive; ? = inconclusive; . = not tested or not shown. Shown are actives, neighbours in structure and some others; about 19% of the full set was active somewhere. Unless noted, calls follow the shape of the dose curve; as a rule, active = well fitted curve in the direction sought with a large enough effect; inconclusive = small, poorly fitted or top-dose-only effect, or another doubt; inactive = no such curve, though single readings can be large; an effect the other way counts as inactive or inconclusive.

SMILES	DT40 TDP1 CPT	DT40 TDP1 no CPT	IL-1B inflam inh	TGFb SMAD3 inh	ASM inhibitor	HepG2 tox
CCCC(=O)N1CC(=O)Nc2ccc(Cl)cc2C1c1ccccc1 (stereo not given)	?	?	.	-3%	.	-13%
Cc1cc2nc(-c3ccc(OCc4ccccc4F)cc3)cc(C(F)(F)F)n2n1	?	?	.	-6%	.	-8%
Cc1cc(C(=O)Nc2nc3c(s2)CCCC3)no1	-4%	4%	16	-1%	-1%	8%
O=C(N[C@@H](Cc1ccccc1)C(=O)N1CCN(S(=O)(=O)c2ccc(F)cc2)CC1)c1ccco1	15µM*	21µM*	6	-10%	-1%	-3%
Cc1ccc(Nc2nc(N)nc(CN3CCCCCC3)n2)cc1	?	?	-7	-3%	-2%	-23%
Cc1cc(C)c(NC(=O)C2CCN(C(=O)N3CC(C)Oc4ccc(Cl)cc43)CC2)c(C)c1 (stereo not given)	?	21µM*	.	-9%	.	-1%
COc1cc2c(cc1OC)C1(Nc3c-2c(Cc2ccccc2)nn3-c2ccccc2)C(=O)Nc2ccccc21 (stereo not given)	?	23µM*	-18	?	23%	-15%
CN1/C(=C/C=N/n2cnnc2)C(C)(C)c2ccccc21	18µM*	23µM*	25	-5%	107%	-15%
COc1ccc(-c2nn(-c3ccc(C)cc3)c3c2cnc2ccc(C)cc23)cc1OC	2%	0%	.	-31%	.	-6%
Cc1ccc2nc(C)cc(C(=O)N3CCCC(N4CCN(c5ccccc5C)CC4)C3)c2c1 (stereo not given)	15µM*	?	-3	-3%	3%	16%
C=CCSc1nnc(CCc2ccccc2)n1N	-6%	-2%	0	-2%	0%	14%
COc1ccc(N2CCN(C(=O)C3CCN(S(=O)(=O)c4ccc5c(c4)oc(=O)n5C)CC3)CC2)cc1	?	9.2µM*	4	-2%	0%	1%
CC1CCCCN1C(=O)COC(=O)c1cc(Cl)c2c(c1)OCO2 (stereo not given)	10%	-18%	11	-31%	.	12%
CCNC(=O)C1CCCN(C(=O)c2ccc3c(c2)OCO3)CC1 (stereo not given)	-15%	6%	13	5%	.	6%
CCc1ccc(NC(=O)C2CCN(S(=O)(=O)c3ccc4c(c3)NC(=O)C(C)S4)CC2)cc1 (stereo not given)	18µM*	?	-10	?	?	-3%
Cc1c(C(=S)Nc2ccccc2)cnn1-c1ccccc1	21µM*	-23%	-29	?	-2%	-23%
CCOc1cc(/C=N/NC(=O)c2cccnc2)ccc1OC(=O)c1ccco1	-7%	-18%	-4	4%	-3%	7%
COc1cc2ccccc2cc1C(=O)N/N=C/c1ccc2c(c1)OCO2	4.6µM*	2.6µM*	51	?	-2%	1%
COc1cccc(NC(=O)Cn2c(=O)n(CCc3ccccc3)c(=O)c3c4c(sc32)CN(C(C)=O)CC4)c1	?	?	.	-19%	.	-33%
COc1ccc(CC(=O)n2[nH]c(=O)cc(C)c2=O)cc1OC	?	18µM*	.	-13%	3%	-11%
Cc1ccc(-n2cc(CNCCc3ncc(C)[nH]3)c(-c3ccc(F)cc3)n2)cc1	16µM*	?	-82*	?	0%	-102%
CC1=C/C(=N\OC(=O)/C=C/c2ccccc2)C(C)=CC1=O	23µM*	?	-17	0%	-1%	-3%
